# Source: PubChem BioAssay AID1626 (SRMLSC, 2009)
# Out of some 220,000 compounds screened, about 2,000 (0.91%) were called active. Roughly 2% stayed inconclusive and do not appear here. No stated cut-off is given here; in the data, inconclusive means inhibition above about 80% without an active follow-up result; inactive means below that; test concentration not stated here. These entries were drawn from the full list. Results with a measured potency or affinity are listed apart.
# Test: M. tuberculosis H37Rv growth inhibitors, H37Rv strain (AID 1626);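 further: bacteria incubated seven days before Alamar blue readout; 0% = bacteria only wells and 100% = bacteria with antibiotic wells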
# Conditions: stronger effect = higher value, concentration not given here
row,Structure (SMILES),inhibition
1,CCOC(=O)N1CCC(NC(=O)C2CCN(S(=O)(=O)c3ccc4c(c3)oc(=O)n4C)CC2)CC1,-3.61% (inactive)
2,Cc1ccc(OCCNC(=O)c2cc(C(=O)NCCOc3ccc(C)cc3)cc([N+](=O)[O-])c2)cc1,1.97% (inactive)
3,O=C1c2cc3ccccc3c(-c3ccccc3)c2C(=O)N1c1ccccn1,11.2% (inactive)
4,O=C(C1CCC(N2C(=O)C3CC=CCC3C2=O)CC1)N1CCCCC1 (stereo not given),0.53% (inactive)
5,COc1ccccc1-c1coc2cc(OCC(=O)OCc3ccccc3)ccc2c1=O,8.31% (inactive)
6,CCOc1ccccc1Oc1coc2cc(OCC(=O)O)ccc2c1=O,1.18% (inactive)
7,N#Cc1c2ccc(OCC(N)=O)cc2n2ccccc12,5.54% (inactive)
8,COc1ccc2c(C#N)c3ccccn3c2c1,8.95% (inactive)
9,CS(=O)(=O)Nc1ccccc1NS(C)(=O)=O,2.07% (inactive)
10,Cc1nnc(SCC(=O)NCc2ccc(Cl)cc2)[nH]c1=O,-5.88% (inactive)
11,CC(=O)c1cccc(NC(=O)CC2S/C(=N/N=C/c3ccccc3)NC2=O)c1 (stereo not given),5.53% (inactive)
12,O=C(CC(=O)c1ccccc1O)c1ccc(F)cc1,-0.45% (inactive)
13,Cc1ccc(C(=O)CC(=O)c2cccc(F)c2)c(O)c1,21% (inactive)
14,N=C1C(c2ccccc2)=C(O)CN1c1cccc(S(=O)(=O)Nc2cccc(C(F)(F)F)c2)c1,71.6% (inactive)
15,CCc1ccc(NC(=O)C(C)OC(=O)C2CCC(=O)N2)cc1 (stereo not given),-4.48% (inactive)
16,Cc1ccccc1NC(=S)NCCc1ccccn1,1.47% (inactive)
17,Cc1cc(C)cc(N(CC(=O)NCC2CCCO2)C(=O)CN2C(=O)COc3ccccc32)c1 (stereo not given),-1.08% (inactive)
18,COc1ccc(OCCOc2ccc(C)nc2[N+](=O)[O-])cc1,9.48% (inactive)
19,CCC(CO)NCc1ccc(Br)cc1 (stereo not given),2.11% (inactive)
20,CCC(CO)NCC#Cc1ccccc1 (stereo not given),-0.71% (inactive)
21,CCN1CCN(C(c2cc3cccc(C)c3[nH]c2=O)c2nnnn2Cc2ccccc2)CC1 (stereo not given),-2.17% (inactive)
22,O=[N+]([O-])C(=C1Nc2ccccc2N1)C(Cl)=C(Cl)Cl,0.64% (inactive)

row,Structure (SMILES),inhibition
1,Clc1cc2cccnc2c2ccccc12,-3.53% (inactive)
2,O=[N+]([O-])c1cc(F)c2cccnc2c1O,-0.05% (inactive)
3,COC(=O)c1ccc(COc2cc([N+](=O)[O-])cc3cccnc23)cc1,-7.07% (inactive)
4,O=[N+]([O-])c1ccc(O)c2ncccc12,79% (inactive)
5,O=[N+]([O-])c1cc(Cl)c2cccnc2c1O,3.31% (inactive)
6,Oc1c(I)cc(I)c2cccnc12,76.2% (inactive)
7,Cc1ccc([N+](=O)[O-])c2cccnc12,-9.13% (inactive)
8,CCOC(=O)COc1cc([N+](=O)[O-])cc2cccnc12,3.26% (inactive)
9,CCOc1ccccc1CN1C(=O)c2ccccc2C1C(=O)NCC1CCCO1 (stereo not given),1.98% (inactive)
10,Cc1cc(C)n2c(Br)c(CN3CC4CC(C3)c3cccc(=O)n3C4)nc2n1 (stereo not given),9.25% (inactive)
11,Brc1ccccc1-c1cnco1,-1.43% (inactive)
12,Cc1cccc(OCC(=O)N2CCN(C(=O)c3ccco3)CC2)c1,-15.9% (inactive)
13,COc1ccc(-n2c(C)nc3c(cnn3-c3ccc(C)c(C)c3)c2=O)cc1,17.5% (inactive)
14,O=c1cc(CSc2n[nH]c(-c3ccncc3)n2)nc2sccn12,1.39% (inactive)
15,OCCN1CCN(Cc2cc(Cl)c3cccnc3c2O)CC1,-5.12% (inactive)
16,Oc1ccc(CN2CCc3ccccc3C2)c2cccnc12,1.81% (inactive)
17,CCN(CC)C(=O)Oc1c(Cl)cc(Cl)c2cccnc12,4.99% (inactive)
18,CN(C)C(=O)Oc1c(Cl)cc(Cl)c2cccnc12,1.37% (inactive)
19,CCOC(=O)CN1C(=O)S/C(=C/c2cc(C)n(C)c2C)C1=O,8.52% (inactive)
20,CC(NCCN(C)C)C(=O)C12CC3CC(CC(C3)C1)C2 (stereo not given),6.21% (inactive)
21,Cc1ccc(NCCC#N)cc1C,-1.15% (inactive)
22,CCn1c(SCC(=O)NCc2ccccc2)nnc1-c1ccccc1O,-6.19% (inactive)

row,Structure (SMILES),inhibition
1,CCOc1cc(/C=N/NC(=O)CSc2nncn2C)ccc1OCc1ccccc1,-1.69% (inactive)
2,CCOC(=O)c1[nH]ncc1CN1CCC(Cc2cccc(OC)c2)(C(=O)OCC)CC1,-9.77% (inactive)
3,O=C(OCC(=O)N1CCCc2ccccc21)c1cncc(Br)c1,-11.1% (inactive)
4,Cn1c(O)c(C(c2ccncc2)c2c(O)n(C)c(=S)n(C)c2=O)c(=O)n(C)c1=S,-3.3% (inactive)
5,COc1ccc(-c2nn(-c3ccccc3)cc2CO)cc1,5.02% (inactive)
6,O=C(O)Cc1cn(-c2ccccc2)nc1-c1ccccc1,3.9% (inactive)
7,Cc1ccc(-c2nn(-c3ccccc3)cc2CSC(=N)N)cc1,50.3% (inactive)
8,OCc1cn(-c2ccccc2)nc1-c1ccc(-c2nn(-c3ccccc3)cc2CO)cc1,-1.67% (inactive)
9,Cc1cc(C)c(NC(N)=S)c(C)c1,5.56% (inactive)
10,O=C(Nc1ccc2c(c1)Cc1ccccc1-2)c1cc2ccccc2o1,34.9% (inactive)
11,CCOC(=O)/C(C(C)=O)=C1/OC(=O)c2ccccc21,2.35% (inactive)
12,COc1ccc(N2CCN(S(=O)(=O)c3ccc(OC)cc3)CC2)cc1,6.85% (inactive)
13,O=C(Nc1ccc(F)cc1F)C1(c2cccs2)CCOCC1,4.02% (inactive)
14,CCc1ccc(CCC(=O)Nc2ccc(S(N)(=O)=O)cc2)o1,1.79% (inactive)
15,O=C(CCC1COc2ccccc2O1)Nc1cccnc1 (stereo not given),-8.19% (inactive)
16,CCc1ccc(CCC(=O)Nc2ccc(C(C)=O)cc2)o1,7.37% (inactive)
17,CCc1ccc(CCC(=O)Nc2ccc(C)cc2C)o1,12.7% (inactive)
18,CCOC(=O)c1c(NC(=O)CCc2ccc(CC)o2)sc(C)c1C,-6.75% (inactive)
19,Cc1cc(C)nc(NS(=O)(=O)c2ccc(NC(=O)CCC3COc4ccccc4O3)cc2)n1 (stereo not given),0.51% (inactive)
20,Cc1ccc(NC(=O)CCSCCC(=O)Nc2ccc(C)c(C)c2)cc1C,7.02% (inactive)
21,COC(=O)CCC(=O)Nc1ccc(OC)cc1,1.4% (inactive)
